Screening data deposited in PubChem by National Center for Advancing Translational Sciences (NCATS).
Imprint erasure – inducers of genomic imprint erasure in mouse ES cells; hit rate 0.02% among 110,000; AID 1948; mouse ES Peg3-LacZ reporter, beta-gal luminescence, 40 h; Potency, µM (titrated, usually from 60.7 µM), inactives show top-dose activity change, positive = activation, most hits filed as activators
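Imprint erasure is scored as LacZ activity from the silenced maternal Peg3 allele in feeder-free female ES cells cultured 40 h with LIF. Luminescence is normalized to in-plate negative controls and fitted to the Hill equation.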
p53ts 32C tox – kills p53ts cells at the permissive temperature. H1299-p53A138V at 32C, ATP luminescence viability, 24 h. Potency, µM (top dose mostly 46.1 µM), without a hit: top-dose activity change, negative = cytotoxicity, usual class: cytotoxic. hit rate 0.93% among 130,000;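 further: 0% = DMSO and -100% = full killing by reference compound; nearly all actives have a fitted effect of over 55% in size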
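H1299-p53 A138V cells (temperature-sensitive p53) exposed 24 h to up to 46 uM compound at 32C, where p53 is wild-type in conformation. Viability read as ATP luminescence and normalised to DMSO and 100 uM tamoxifen. AC50 fitted with the Hill equation.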
IkB signaling – suppresses IkB signaling in ABC-DLBCL reporter cells; Potency, µM (top dose mostly 57.1 µM), for inactives: at the highest dose IkBa stabilization activation; AID 445; ABC-DLBCL IkBa-CBG/CBR dual luciferase ratio, 4 h; response scale: scaled: untreated 0%, proteasome inhibitor 100%; hit rate 0.04% among 110,000; active means well fitted curve in the direction sought with a large enough effect in the signal ratio, not every such curve was filed as active; inconclusive means small, poorly fitted or top-dose-only effect, or a change in a side signal; the % refers to the signal ratio;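 further: the direction sought is a rising ratio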
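Luminescence ratio of IκBα-fused green versus native red beetle luciferase in OCI-Ly3 cells, 4 h post-doxycycline with compound; red signal alone, scaled from basal (0%) to zero light (-100%), flagged nonspecific or cytotoxic effects.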
p53ts 39C kill – cytotoxicity in p53ts cells at nonpermissive temperature | H1299-p53A138V viability at 39C, ATP luminescence, 24 h | Potency, µM (titrated, usually from 46.1 µM), for inactives: top-dose activity change, negative = cell killing, hits mostly cytotoxic | hit rate 1.5% among 130,000 | AID 902; further: on the % scale 0 is the no-effect control and ±100 the full control effect; nearly all actives have a fitted effect of over 55% in size
* marks the source's active call; other numbers are inactive results; i = inactive; u = inconclusive; x = not tested or not shown; [ ] = remark or other dose. The list is not random: actives were taken first. Their share in the collection is about 1.7%. Unless noted, the call rests on the fitted dose curve; in most records, active means well fitted curve in the direction sought with a large enough effect; inconclusive means small, poorly fitted or top-dose-only effect, or another doubt; inactive means no such curve, though single readings can be large; an effect the other way counts as inactive or inconclusive. Potency means the concentration at half of the fitted maximal effect.

SMILES | Imprint erasure | p53ts 32C tox | IkB signaling | p53ts 39C kill
CCCCN(CC)C(=O)Nc1ccc2c(c1)N(C)C(=O)c1ccccc1S2 | -11.1%[10.9 µM] | 0.2% | u | 25.1µM*
CCOC(=O)C1CCCN(c2ncnc3c2cnn3-c2cccc(C)c2)C1 (configuration not stated) | -90.0% | -15.3% | 1.3% | -11.5%
O=c1n(CC2CO2)c(=O)n(CC2CO2)c(=O)n1CC1CO1 (configuration not stated) | -23.0% | -6.2%[1.84 µM] | u | 15.8µM*
Cc1ccccc1C1CC(=O)Oc2cc(C)c(Cl)c(C)c21 (configuration not stated) | 11.5% | x | x | x
O=C(c1[nH]o[n+](=O)c1C(=O)c1csc2ccccc12)c1csc2ccccc12 | x | 8.4%[9.22 µM] | 9.2%[11.4 µM] | u
C=C1CC[C@H]2C(C)(C)[C@H](O)CC[C@]2(C)[C@@H]1COc1ccc2ccc(=O)oc2c1 | x | x | -2.0%[11.4 µM] | x
c1cn2cc(-c3ccc4c(c3)OCO4)nc2s1 | -80.5% | 15.8µM* | 0.1% | 12.6µM*
CCOC(=O)c1c(N)sc(C(=O)Nc2ccc3c(c2)OCO3)c1C | -91.0% | 3.98µM* | u | 2.51µM*
CCCCCSc1nc2sc3c(c2c(=O)n1-c1ccc(OC)cc1)CCN(C(C)=O)C3 | -21.1%[10.9 µM] | u | u | 12.6µM*
Cc1ccc(-n2ncc3c(N4CCN(Cc5ccccc5)CC4)ncnc32)cc1C | -13.0%[10.9 µM] | 20µM* | u | 31.6µM*
Cc1ccc(S(=O)(=O)O[C@H]2C[C@@H](C(C)(C)C)CC[C@@H]2c2ccccc2)cc1 | x | 1.2%[9.22 µM] | 1.8%[11.4 µM] | -0.4%[9.22 µM]
Cc1cccc(C2=N[C@@H](Cc3ccccc3)CO2)c1 | -22.3%[97.3 µM] | x | x | x
COc1ccccc1-n1cc(C(=O)NCC(=O)N2CCN(c3ccccc3)CC2)c2ccccc2c1=O | -17.2% | 12.6µM* | 0.1% | 12.6µM*
CC(=O)O[C@@H]1[C@H]([N+]2(C)CCCCC2)C[C@@H]2[C@@H]3CC[C@@H]4C[C@@H](OC(C)=O)[C@H]([N+]5(C)CCCCC5)C[C@@]4(C)[C@H]3CC[C@]21C | x | -6.7% | 1.2% | 18.1%
CSc1nn(Cc2cccc(Cl)c2)c(N(C(C)=O)C(C)=O)c1S(=O)(=O)c1ccccc1 | 12.8%[10.9 µM] | 9.5% | -7.5% | 20µM*
Cc1ccc(-n2ncc3c(N4CCCCCC4)ncnc32)cc1C | -15.7%[10.9 µM] | 10µM* | u | u
CC(C)c1ccc(S(=O)(=O)/N=C2/C=C(Sc3ncn[nH]3)C(=O)c3ccccc32)cc1 | x | x | x | 8.91µM*
CCN(CC)CCCCNC(=O)c1ccc(Cc2nc3ccccc3[nH]2)cc1 | x | -1.2% | x | 5.5%
Cc1ccc2sc(-c3ccc(N)cc3)nc2c1 | -49.0%[10.9 µM] | 2.51µM* | 21.5% | 3.16µM*
COc1ccccc1-c1nccc(NCc2cccs2)n1 | -14.7% | -5.8% | 0.1%[11.4 µM] | -24.9%
C[C@@H]1C[C@@H]([C@@H](C)CC2CC(=O)NC(=O)C2)C(=O)[C@@H](C)C1 | -32.5% | x | x | x
O=C(NCCN1CCCCC1)c1ccc(Cn2c(SCc3ccc(F)cc3)nc3cccnc32)cc1 | -10.1%[10.9 µM] | 7.94µM* | u | 7.94µM*
O=C(/C(C=Nc1ccc(Br)cc1)=C(/O)c1ccco1)C(F)(F)F | x | 11.2µM* | x | 11.2µM*
CCOC(=O)c1c(C)c(C(=O)Nc2ccc3c(c2)OCO3)c(C)n1C | -7.1% | 4.0% | 2.7% | 0.1%
Cc1cccc(-n2ncc3c(N4CCCC(C)C4)ncnc32)c1 (configuration not stated) | -40.1%[10.9 µM] | 3.98µM* | u | 2.51µM*
SMILES | Imprint erasure | p53ts 32C tox | IkB signaling | p53ts 39C kill
CCCC(c1nnnn1Cc1cccs1)N1CCN(C2CCCC2)CC1 (configuration not stated) | -14.4% | -5.5% | -0.2% | 15.1%
Cc1ccc(-c2onc(C)c2C)cc1S(=O)(=O)Nc1cccc(Cl)c1C | 1.6%[10.9 µM] | 32.6% | u | -16.1%
Cc1cc(C(=O)Nc2ccc3c(c2)OCO3)cs1 | -71.4% | 12.6µM* | 0.5% | 10µM*
Cn1c(C(=O)Nc2ccc3c(c2)OCCO3)cc2sccc21 | -72.6% | 12.6µM* | u | 12.6µM*
O=C(Nc1ccc(N2CCN(C(=O)c3ccco3)CC2)c(Cl)c1)c1cc2ccccc2o1 | -35.6% | 12.6µM* | -9.1% | u
O=C(Nc1ccc(-c2cn3ccsc3n2)cc1)C1CCCC1 | -45.1% | 5.01µM* | -0.2% | 2.51µM*
COc1cc(OC)cc(C(=O)Nc2ccc3c(c2)OCCO3)c1 | -79.2%[10.9 µM] | 12.6µM* | u | 3.98µM*
Cc1nnc(NC(=O)c2sc3ccccc3c2Cl)s1 | -51.9% | 1.26µM* | u | 0.631µM*
